Source: PubChem BioAssay (NCI)
“And” between values parts separate entries of the source, which are not always exact repeats. Identical values can stand only once. Compounds without any hit were thinned out: in the full panel of roughly 83,000, 20% have a hit.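 Growth was measured after 48 h exposure to one concentration of compound in 96-well plates. Values under 10 count as active.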 The source made the active and inactive calls.

Legend:
Test in all cases: NCI-60 one-dose screen, 48 h (100 = growth as untreated, 0 = no growth, -100 = all killed)
Details in all cases: 10 µM unless noted
HCT-15 colon = tested on: HCT-15 colon
HT29 colon = tested on: HT29 colon
SNB-75 CNS = tested on: SNB-75 CNS
SNB-19 CNS = tested on: SNB-19 CNS
U251 CNS = tested on: U251 CNS
PC-3 prostate = tested on: PC-3 prostate
SK-MEL-5 melanoma = tested on: SK-MEL-5 melanoma
UACC-62 melanoma = tested on: UACC-62 melanoma
LOX IMVI melanoma = tested on: LOX IMVI melanoma
SK-MEL-28 melanoma = tested on: SK-MEL-28 melanoma

| Structure (SMILES) | growth (HCT-15 colon) | growth (HT29 colon) | growth (SNB-75 CNS) | growth (SNB-19 CNS) | growth (U251 CNS) | growth (PC-3 prostate) | growth (SK-MEL-5 melanoma) | growth (UACC-62 melanoma) | growth (LOX IMVI melanoma) | growth (SK-MEL-28 melanoma) |
| --- | --- | --- | --- | --- | --- | --- | --- | --- | --- | --- |
| BrC1=C(Br)C(Br)(Br)C(Br)=C1Br | 60.8% (inactive) | 63.9% (inactive) | 72.7% (inactive) | 92.3% (inactive) | 91.9% (inactive) | 84.6% (inactive) | 102% (inactive) | 71% (inactive) | 45.5% (inactive) | 93% (inactive) |
| O=C1C(N2CCOCC2)=C(I)C(=O)c2ncccc21 | 67.1% (inactive) | 102% (inactive) | 66.3% (inactive) | 73% (inactive) | 61.9% (inactive) | 79.4% (inactive) | 89.4% (inactive) | 69.5% (inactive) | 43.4% (inactive) | 96.6% (inactive) |
| O=C(CCl)n1nnnc1Cc1ccccc1 | 102% (inactive) | 95.6% (inactive) | 84.9% (inactive) | 96.4% (inactive) | 90.3% (inactive) | 94.7% (inactive) | 109% (inactive) | 89.5% (inactive) | 87% (inactive) | 110% (inactive) |
| O=C1/C(=C/c2ccc(-c3ccccc3C(F)(F)F)o2)SC(=S)N1CCc1ccc(O)cc1 | 29.6% (inactive) | 14.8% (inactive) | 29.2% (inactive) | 87.8% (inactive) | 44.1% (inactive) | 48.6% (inactive) | 84.4% (inactive) | 47% (inactive) | 41.4% (inactive) | 69.5% (inactive) |
| COc1cc2ncnc(Nc3ccc(F)c(Cl)c3)c2cc1OCC(=O)N1CCCCC1 | 86.1% (inactive) | 77.1% (inactive) | 87.7% (inactive) | 91.8% (inactive) | 96.9% (inactive) | 84.6% (inactive) | 90.4% (inactive) | 91.7% (inactive) | 87.4% (inactive) | 99.2% (inactive) |
| O=C1Nc2ccccc2/C1=C/c1cccn1CCCCCn1c2ccccc2c(=O)c2ccccc21 | 28.9% (inactive) | 89.5% (inactive) | 86.7% (inactive) | 95.3% (inactive) | 93.4% (inactive) | 42% (inactive) | 32.2% (inactive) | 48.2% (inactive) | 80.3% (inactive) | 88.1% (inactive) |
| COc1cc(-c2[nH]ncc2Nc2ccc(Cl)cc2)cc(OC)c1OC | 59.7% (inactive) | 74.2% (inactive) | 59.8% (inactive) | 74.2% (inactive) | 68.9% (inactive) | 59.9% (inactive) | 43.6% (inactive) | 40% (inactive) | 55.8% (inactive) | 82.1% (inactive) |
| Cc1ccc(S(=O)(=O)OC[C@@]2(C)CC[C@]3(C)CC[C@]4(C)C(=CC[C@@H]5[C@@]6(C)CCCNC(C)(C)[C@@H]6CC[C@]54C)[C@@H]3C2)cc1 | -89.7% (active) | -88.2% (active) | -57.1% (active) | -16.7% (active) | -89.6% (active) | -10.3% (active) | 40.1% (inactive) | -69.2% (active) | -99.5% (active) | 55.6% (inactive) |
| CCOC(=O)c1cnn(CC(O)CC)c1NC(=O)NCc1ccccc1C(F)(F)F (stereo not given) | 103% (inactive) | 86.5% (inactive) | 96% (inactive) | 104% (inactive) | 101% (inactive) | 90.8% (inactive) | 97.6% (inactive) | 88.5% (inactive) | 95.5% (inactive) | 108% (inactive) |
| c1cc(NCCCCN2CCOCC2)c2ccc3c(ccc4c(NCCN5CCOCC5)ccnc43)c2n1 | 70.7% (inactive) | 83.1% (inactive) | 86.8% (inactive) | 68.2% (inactive) | 92.4% (inactive) | 57.2% (inactive) | 98.7% (inactive) | 98.9% (inactive) | 45.9% (inactive) | 94% (inactive) |
| N=C(N)c1ccc(-c2ccc(-c3ccc(F)cc3)s2)nc1 | 10.4% (inactive) | 8.67% (active) | 100% (inactive) | 80.1% (inactive) | 22.3% (inactive) | 65.3% (inactive) | 77% (inactive) | 95.9% (inactive) | 18.6% (inactive) | 102% (inactive) |
| Cc1ccc(Cc2cnc(NC(=O)c3cc(C)oc3C)s2)cc1 | 39.1% (inactive) | 51.3% (inactive) | 76.6% (inactive) | 84.2% (inactive) | 66.9% (inactive) | 72.8% (inactive) | 93.6% (inactive) | 47.6% (inactive) | 68.9% (inactive) | 81.3% (inactive) |
| O=Nc1c(O)ccc2ccccc12 | 43% (inactive) and 103% (inactive) | 24.7% (inactive) and 109% (inactive) | 114% (inactive) | 105% (inactive) and 106% (inactive) | 99.4% (inactive) | 6.57% (active) and 72.4% (inactive) | 80.9% (inactive) and 82.8% (inactive) | 21.2% (inactive) and 87.4% (inactive) | 3.68% (active) and 73.6% (inactive) | 83% (inactive) and 102% (inactive) |
| COc1ccc(/C=N/C2=C(C#N)C(c3ccccc3)c3c(ccc4ccccc34)O2)cc1 (stereo not given) | 22.5% (inactive) | 5.31% (active) | -39.4% (active) | 22.9% (inactive) | 24.1% (inactive) | 23.3% (inactive) | 20.8% (inactive) | 37.3% (inactive) | 28.5% (inactive) | 64.7% (inactive) |
| O=C1OCC2=C1C(c1cccc(C(F)(F)F)c1)c1cc3c(cc1N2CCO)OCCO3 (stereo not given) | 14.1% (inactive) | 3.94% (active) | 42.4% (inactive) | 23.4% (inactive) | 14.7% (inactive) | 26.2% (inactive) | 22.9% (inactive) | 39.9% (inactive) | 37.4% (inactive) | 50% (inactive) |
| CCN1CCN(CC(=O)Nc2nc3ccc(NCc4ccc(C)cc4)cc3s2)CC1 | 1.79% (active) | 14.5% (inactive) | 91.6% (inactive) | 81.6% (inactive) | 60.2% (inactive) | 56% (inactive) | 40.7% (inactive) | -57.1% (active) | -42.4% (active) | 53.4% (inactive) |
| Nc1nc(N)c2c(n1)NC(c1ccc(Cl)cc1)CC(c1cccc(Nc3ccncc3)c1)=N2 (stereo not given) | 71.5% (inactive) | 21% (inactive) | 67.2% (inactive) | 61.8% (inactive) | 34.6% (inactive) | 38.2% (inactive) | 52.1% (inactive) | 69.2% (inactive) | 25.4% (inactive) | 72.2% (inactive) |
| C=C[C@]1(C)C=C2CC[C@@H]3C(C)(C)C(=O)CC[C@@]3(C)[C@@H]2CC1 | 106% (inactive) | 102% (inactive) | 90.5% (inactive) | 108% (inactive) | 98.5% (inactive) | 98.8% (inactive) | 109% (inactive) | 97.9% (inactive) | 99.5% (inactive) | 113% (inactive) |
| O=C(NCCCN1CCCCC1)c1ccc(-c2nc3ccc4[nH]ncc4c3c3c2CCCC3)cc1 | 58.4% (inactive) | 50.7% (inactive) | 17.6% (inactive) | 78.2% (inactive) | 66.7% (inactive) | 29% (inactive) | 76.2% (inactive) | 62.6% (inactive) | 48.3% (inactive) | 72.2% (inactive) |
| Cn1cc(-c2nc3c(F)cc4[nH]ncc4c3c3c2CCCC3)c(C(F)F)n1 | 66.6% (inactive) | 68.4% (inactive) | 57.6% (inactive) | 71.2% (inactive) | 80.5% (inactive) | 29% (inactive) | 65.4% (inactive) | 51.9% (inactive) | 62.6% (inactive) | 80.8% (inactive) |
| CCN(CC)CCCN1C(=O)c2c(c(C)c3c(oc4cc(OC)ccc43)c2C)C1=O | 80.6% (inactive) | 86.9% (inactive) | 146% (inactive) | 99.1% (inactive) | 103% (inactive) | 85.3% (inactive) | 77.6% (inactive) | 102% (inactive) | 87.7% (inactive) | -82.6% (active) |
| O=C(NNc1ccccc1)C1CCCN1 (stereo not given) | 40.5% (inactive) | 62.3% (inactive) | 90.7% (inactive) | 94.1% (inactive) | 82.3% (inactive) | 77% (inactive) | 89.1% (inactive) | 16.2% (inactive) | 8.66% (active) | 69.2% (inactive) |
| O=C1C=C(Nc2ccccc2)c2ncccc2C1=O | -68.7% (active) | -37% (active) | -97.1% (active) | -92.8% (active) | -97.9% (active) | -17.7% (active) | -97.8% (active) | -92.3% (active) | -77.7% (active) | -81.3% (active) |
| O=C1/C(=C/c2ccc(-c3cccc(C(F)(F)F)c3)o2)SC(=S)N1CCc1ccc(O)cc1 | 68.6% (inactive) | 80.4% (inactive) | 56.7% (inactive) | 104% (inactive) | 87.2% (inactive) | 62.6% (inactive) | 90.1% (inactive) | 59% (inactive) | 68.7% (inactive) | 95.8% (inactive) |
| COc1ccc2c(c1)oc1c(C)c3c(c(C)c12)C(=O)N(Nc1ccccc1)C3=O | 105% (inactive) | 106% (inactive) | 94.5% (inactive) | 99% (inactive) | 108% (inactive) | 109% (inactive) | 100% (inactive) | 98.5% (inactive) | 100% (inactive) | 95.3% (inactive) |
